The results in this text go back to PubChem BioAssay (NCI).

The panel holds about 83,000 compounds, 20% with a hit somewhere; the sample as a whole holds those more often.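 Cell lines were cultured in 96-well plates, exposed to a single compound concentration, and assessed for percent growth 48 hours later.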 Values without a mark were called inactive. The source made the active and inactive calls. The calls were made as follows: active = growth percent below 10; inactive = the rest.

Among the test systems are HCT-15 colon; HT29 colon; SNB-75 CNS; U251 CNS; PC-3 prostate; SK-MEL-5 melanoma; UACC-62 melanoma; LOX IMVI melanoma; SK-MEL-28 melanoma; SNB-19 CNS.
Holding throughout (experiment): NCI-60 one-dose screen, 48 h (100 = growth as untreated, 0 = no growth, -100 = all killed)
Settings in all cases: 10 µM unless noted

In the case of `CC(C)(C)OC(=O)N1CCCN(CCNc2nccc(-c3c(-c4cccc(O)c4)nc4sccn34)n2)S1(=O)=O`, the growth in the experiment with HCT-15 colon was 99.9%; in the experiment on HT29 colon, 56.7%; in the experiment on SNB-75 CNS, 84%; with U251 CNS, 117%; in the experiment on PC-3 prostate, 85%; in the experiment with SK-MEL-5 melanoma, 86.9%. In addition, the growth is 12.1% in the experiment with UACC-62 melanoma, 32.3% in the experiment on LOX IMVI melanoma and 45.4% in the experiment on SK-MEL-28 melanoma.
For `CN(C)c1ccc(/C=C\c2cccc[n+]2C)cc1`, the growth with HCT-15 colon was 104%; in the experiment with HT29 colon it was 34.4%; in the experiment with SNB-75 CNS it was 70.1%; with U251 CNS it was 33%; in the experiment on PC-3 prostate, 11%; with SK-MEL-5 melanoma, 24.2%. The growth in the experiment with UACC-62 melanoma is 81.3%; in the experiment on LOX IMVI melanoma, 50%; in the experiment on SK-MEL-28 melanoma, 56.6%.
Take `COc1ccc(/C=N/NC(N)=S)c(OC)n1`: the growth in the experiment with HCT-15 colon was 86.9%; in the experiment with HT29 colon, 93.4%; with SNB-19 CNS, 102%; in the experiment with U251 CNS it was 95.8%; in the experiment with PC-3 prostate, 105%; in the experiment on SK-MEL-5 melanoma it was 93.1%. Further, the growth in the experiment with UACC-62 melanoma is 96.8%; in the experiment with LOX IMVI melanoma, 102%; in the experiment with SK-MEL-28 melanoma, 98.5%.
On to `COc1cc2c(c(OC)c1O)C(=O)C(OC)C(c1ccc(O)c(O)c1)O2` (stereo not drawn), for which the growth in the experiment on HCT-15 colon is 3.6% (active); in the experiment on HT29 colon it was 46.8%; in the experiment with SNB-19 CNS it was 21%; in the experiment with U251 CNS, 15.4%; in the experiment with PC-3 prostate, -22.3% (active); in the experiment with SK-MEL-5 melanoma it was -23.6% (active). Also, the growth was 29.3% in the experiment with UACC-62 melanoma, 12.9% in the experiment with LOX IMVI melanoma and 56.2% in the experiment on SK-MEL-28 melanoma.
Consider `COc1cc2ccc(C(C)=O)cc2cc1OC`, for which the growth in the experiment on HCT-15 colon is 97.3%; in the experiment on HT29 colon it was 112%; in the experiment with SNB-19 CNS, 104%; in the experiment on PC-3 prostate, 91.2%; with SK-MEL-5 melanoma, 96.5%; with UACC-62 melanoma it was 89.4%. The growth with LOX IMVI melanoma is 92.3%; in the experiment with SK-MEL-28 melanoma it was 131%.
Take `COc1ccc(C(=O)OC2C(OC3C(O)COC(O[C@H]4C[C@H]5[C@@H]6CC=C7C[C@@H](O)CC[C@]7(C)[C@H]6CC[C@]5(C)[C@H]4[C@H](C)C(=O)CCC(C)C)C3OC(=O)C(C)C)OCC(O)C2O)cc1` (stereo partly drawn): the growth is -8.16% (active) in the experiment on HCT-15 colon; 12.1% in the experiment with HT29 colon; 27.8% with SNB-19 CNS; 2.54% (active) with U251 CNS; 2.36% (active) in the experiment with PC-3 prostate; -36.3% (active) with SK-MEL-5 melanoma. For the same compound, the growth in the experiment on UACC-62 melanoma was -35.6% (active); in the experiment with LOX IMVI melanoma, -17.5% (active); in the experiment on SK-MEL-28 melanoma it was -49.6% (active).
`COc1ccc2nc3ccccc3c(NCc3ccc(Cl)cc3)c2c1`: the growth in the experiment with HCT-15 colon is 5.04% (active); in the experiment with HT29 colon, -2.29% (active); in the experiment with SNB-19 CNS, 26.4%; with U251 CNS, 2.55% (active); with PC-3 prostate, 19.5%; in the experiment with SK-MEL-5 melanoma, 11.7%. The figures for the growth in the experiment with UACC-62 melanoma, with LOX IMVI melanoma and with SK-MEL-28 melanoma were 64.7%, -86.3% (active) and 7.07% (active), respectively.
As to `O=[N+]([O-])c1ccc(N/N=C/c2ccccc2O)nc1`, the growth in the experiment on HCT-15 colon is 29.9%; with HT29 colon, 47%; in the experiment on SNB-19 CNS, 56.2%; in the experiment with U251 CNS, 28.5%; with PC-3 prostate, 45.8%; in the experiment on SK-MEL-5 melanoma it was 20%. Also, the growth in the experiment with UACC-62 melanoma was 42.7%; in the experiment on LOX IMVI melanoma, 26.4%; with SK-MEL-28 melanoma it was 62%.
In the case of `CC(C)c1cccc(C#N)c1`, the growth with HCT-15 colon is 113%; in the experiment on HT29 colon it was 104%; in the experiment with SNB-19 CNS, 99%; in the experiment with U251 CNS it was 94.8%; in the experiment on PC-3 prostate, 85.5%; in the experiment with SK-MEL-5 melanoma it was 92.3%. Also, the growth with UACC-62 melanoma is 102%; in the experiment on LOX IMVI melanoma, 95.3%; in the experiment on SK-MEL-28 melanoma, 105%.
For the compound `CCN1CCN(Cc2ccc(NC(=O)Nc3ccc(-n4ccc5c(NC(=O)c6ccccc6)nccc54)cc3)cc2C(F)(F)F)CC1`, the growth is -6.13% (active) in the experiment on HCT-15 colon; -35.3% (active) in the experiment with HT29 colon; -14% (active) in the experiment with SNB-19 CNS; -75.8% (active) with U251 CNS; 54.6% in the experiment on PC-3 prostate; -97.6% (active) in the experiment on SK-MEL-5 melanoma. Also, the growth is 41.3% with UACC-62 melanoma, -84.5% (active) with LOX IMVI melanoma and -96.7% (active) in the experiment with SK-MEL-28 melanoma.
For the compound `c1cc(C2CCCCC2)ccc1-c1cnc2nonc2n1`, the growth with HT29 colon was 3.11% (active); in the experiment with SNB-75 CNS, 26.6%; with SNB-19 CNS, 37.2%; with U251 CNS it was 21.6%; with PC-3 prostate it was 23.9%; with SK-MEL-5 melanoma, 22.6%. Moreover, the growth in the experiment on UACC-62 melanoma was 8.73% (active); in the experiment on LOX IMVI melanoma, 2.13% (active); in the experiment with SK-MEL-28 melanoma, 65.5%.
Regarding `CC1=C(/C=C/C(C)=C/C=C(C(=O)O)\C(C)=C\C(=O)O)C(C)(C)CCC1`, the growth was 105% with HCT-15 colon; 96.8% in the experiment on HT29 colon; 97.8% in the experiment on SNB-19 CNS; 94.6% in the experiment with U251 CNS; 91.3% in the experiment on PC-3 prostate; 111% in the experiment on SK-MEL-5 melanoma. For the same compound, the growth is 96.9% in the experiment on UACC-62 melanoma, 94.9% with LOX IMVI melanoma and 114% in the experiment with SK-MEL-28 melanoma.
In the case of `CN(C)CCCn1c(=O)c2cc([N+](=O)[O-])ccc2c2cnc3[nH]ccc3c21`, the growth in the experiment on HCT-15 colon was 48%; in the experiment with HT29 colon, 16.2%; in the experiment with SNB-19 CNS, 53.5%; in the experiment on U251 CNS it was 57.4%; in the experiment on PC-3 prostate it was 48.4%; in the experiment with SK-MEL-5 melanoma it was 69.4%. The growth with UACC-62 melanoma was 74.6%; in the experiment on LOX IMVI melanoma, 38.5%; in the experiment on SK-MEL-28 melanoma it was 104%.
As for `COc1ccc(-n2nc(C(=O)Nc3ccc(F)cc3)nc2-c2cc(OC)c(OC)c(OC)c2)cc1`, the growth was 82.2% in the experiment with HCT-15 colon; 95.8% in the experiment on HT29 colon; 92.3% in the experiment with SNB-19 CNS; 79.2% with PC-3 prostate; 80.3% in the experiment on SK-MEL-5 melanoma; 83.7% in the experiment with UACC-62 melanoma. Further, the growth in the experiment on LOX IMVI melanoma is 94.3%; in the experiment with SK-MEL-28 melanoma it was 119%.
On to `S=C(Nc1ccc(Cl)cc1)Nc1ccc(Cl)cc1` (tested in a mixture with another compound), for which the growth in the experiment with HCT-15 colon is 9.22% (active); with HT29 colon, 1.05% (active); in the experiment with SNB-19 CNS, 24.7%; with U251 CNS, -36.6% (active); in the experiment on PC-3 prostate it was 3.81% (active); in the experiment with SK-MEL-5 melanoma, -61.3% (active). Besides, the growth with UACC-62 melanoma is 13.8%; in the experiment on LOX IMVI melanoma, 5.65% (active); in the experiment with SK-MEL-28 melanoma it was 25.8%.
